The sample as a whole holds a higher share of hits than the screen did.
Pf Dd2 growth: qHTS Primary assay for Inhibitors of Plasmodium falciparum Dd2 growth in vitro. P. falciparum Dd2 growth, SYBR Green, 72 h. 120,000 tested, 4.3% active. Potency, µM (titrated, usually from 28.9 µM), usual class: inhibitors; active means well fitted inhibition curve with a large enough effect; further: nearly all actives have a fitted effect of over 65% in size
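Infected erythrocytes (Dd2, 0.3% parasitemia, 2.5% hematocrit final) are added to compound in RPMI-1640/Albumax II medium, grown 72 h at 37C in low oxygen, then lysed with saponin/Triton-X containing SYBR Green and read by fluorescence.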
A number is an active result; . = inactive.

SMILES	Pf Dd2 growth
Oc1cccc(Nc2ncnc3sc4c(c23)CCCC4)c1	.
CC(=O)N1CCC(C(=O)N[C@H]2CCN3C(=O)N(c4ccc(Cl)cc4)C(=O)[C@@H]3C2)CC1	.
O=C(NCCCn1cccn1)c1c(OCC2CC2)cc(=O)n2c1CCCCC2	.
Cc1cn2nnc(C(=O)NCc3ccncc3)c2c(=O)[nH]1	.
COCc1nc(C2CC(N)C2)cc(N2CC(c3nccs3)C2)n1 (stereo not drawn)	.
CC(C)CN(Cc1cccnc1)C1CN(C(=O)Nc2ccccc2F)C1	.
Cc1ccc(C(=O)N2CCC(Cc3nc(-c4ccccc4)no3)CC2)cn1	.
c1ccc(Cn2ccnc2C2CCN(c3ncnc4ccsc34)CC2)nc1	.
CCc1ccc(NC(=O)Cn2c(-c3ccc(Cl)cc3)nc(C)c(CCO)c2=O)cc1	.
CC(C)NC(=O)C[C@@H]1O[C@H](CNC[C@H]2O[C@@H](CC(=O)NC(C)C)[C@H](O)[C@@H]2O)[C@@H](O)[C@H]1O	.
COCC(=O)N(C1CCOCC1)C1CCN(C(=O)c2ccncc2)CC1	.
COc1ccc(N2CCN(c3nc(C(=O)NCc4ccc(C)cc4)cs3)CC2)cc1	.
COc1ccc(-c2cnc([C@@H]3COCCN3Cc3ccc(C)cc3)[nH]2)cc1	.
Cc1cccc(C)c1NC(=O)c1nc(S(C)(=O)=O)ncc1N(Cc1ccc(F)cc1)Cc1ccco1	.
Cc1cc(OCCN2CCOCC2)c(C)c2c1CC[C@@H]([C@H](C)C(=O)N1CCCCC1)C2	11µM
c1coc(CN2CCc3c(sc4ncnc(N5CCOCC5)c34)C2)c1	8.9µM
Cn1cccc1C(=O)N[C@H]1CCN2C(=O)N(c3cccc(F)c3)C(=O)[C@@H]2C1	.
Cc1cccc(N2C(=O)CSC23C(=O)N(CC(=O)Nc2cccc(Cl)c2)c2ccccc23)c1 (stereo not drawn)	14.1µM
Cc1ccc(-c2onc(C)c2C)cc1S(=O)(=O)N1CCN(c2ccccc2F)CC1	.
CC(C)CC(=O)N1CCC2(C1)C(=O)N(C)c1ccccc12 (stereo not drawn)	.
COCCN1Cc2[nH]nc(-c3ccccc3)c2CC1=O	.
O=C(Cc1ccc(F)cc1)N1CC2CC(C1)[C@H]1CCCC(=O)N1C2 (stereo partly drawn)	.
CCNC(=O)CCc1c(C)nn(-c2ccccc2)c1Oc1ccccc1F	.
O=C(Cc1ccc(F)cc1)NCc1nnc2cc(-c3nc(C4CC4)no3)ccn12	4.5µM
CC(C)Oc1ccc(C(=O)N2CCN(CCc3ccccn3)CC2)cc1	.
SMILES	Pf Dd2 growth
Cc1cnc(CC2CCN(S(=O)(=O)c3ccc(C#N)cc3)C2)n1C1CC1 (stereo not drawn)	10µM
COc1ccc(-c2nc3c(C)cccc3cc2CN2CCC(O)CC2)cc1OC	.
Cc1cccc(C)c1NC(=O)Cn1nc2n(c1=O)CCCCC2	.
CNC(=O)CCC[C@@H]1[C@H]2CCCN3CCC[C@@H](CN1C(C)=O)[C@@H]23	.
CCC(C)C(=O)NC1CCN(c2cnn(Cc3ccccc3)c(=O)c2)CC1 (stereo not drawn)	.
CCOC(=O)C1CCN(C(=O)CC(c2ccc(OC)c(OC)c2)c2c[nH]c3c(CC)cccc23)CC1 (stereo not drawn)	1.26µM
COC(=O)[C@]1(C)C[C@H](C(=O)NC(C)(C)CO)[C@H](c2ccccc2Cl)N1C	.
COc1ccccc1CCNC(=O)Cc1c(C)c2c(cc(C)c3c(C)c(C)oc32)oc1=O	.
CN[C@H](C(=O)N[C@H]1C[C@@](O)(C(=O)N[C@H](CC(C)C)C(N)=O)C[C@@H](O)[C@@H]1O)C(C)C	.
O=C1NCN(Cc2ccc(Cl)cc2)C12CCN(Cc1cccc3ccccc13)CC2	.
COc1ccc(-c2ccc3ncc(Nc4ccccc4C)n3n2)cn1	5.62µM
O=C(c1ccccc1Cl)N1CCN(CCc2ccccn2)CC1	3.5µM
Cc1noc(-c2ccn3c(CNC(=O)c4ccc5ccccc5n4)nnc3c2)n1	.
CC(C)(C)n1ccc(C(=O)N2CCC3(CCCN(C4CCCC4)C3=O)C2)c1 (stereo not drawn)	.
CCC1CN(C(=O)N2CCC(C(=O)NCCc3ccc(OC)cc3OC)CC2)c2cc(C)ccc2O1 (stereo not drawn)	5.62µM
CCNC(=O)c1n[nH]c2c1CN(C(=O)c1cccc(Cl)c1)CC2	.
CC1(C)NC(=O)N(CC(=O)N[C@@H]2COCC[C@H]2Oc2ccc(C#N)cc2)C1=O	.
Cc1nc(C(=O)N2CCOc3c(O)cc(-c4cccc(Cl)c4)cc3C2)cs1	.
Cc1ccc(OCc2ccc(C(=O)N3C[C@H](C4CC4)[C@@H](N)C3)cc2)cc1	10µM
Cc1noc(C)c1C(=O)N1CCN(c2cccc(C=O)c2)C(=O)C1	.
Cc1ccc(Cn2c(C(=O)O)c(CNCc3ccc(OC(C)C)cc3)c3ccc(C)cc32)cc1	11.2µM
CN1CCCn2nc(C(=O)N(C)Cc3cc(-c4cccs4)n[nH]3)cc2C1	.
O=C(CCC[C@@H]1[C@H]2CCCN3CCC[C@@H](CN1C(=O)c1ccccc1)[C@@H]23)NCc1ccc(F)cc1	.
Cc1noc([C@@H]2CC(F)(F)CN2C(=O)CCc2c(C)noc2C)n1	.
COc1ccc(CCCN2C(=O)O[C@@H]3CN(S(=O)(=O)N(C)C)C[C@@H]32)cc1	.
SMILES	Pf Dd2 growth
CC1C=CC(C)N1c1ncnc2c1CN(C1CCCNCC1)C(=O)CN2C (stereo not drawn)	.
COc1ccc(OCC(=O)NCc2ccc3c(c2)CCN3C(=O)c2ccccc2)cc1	.
COC(=O)c1ccc(Cn2c(SCc3ccccc3)nc3ccncc32)cc1	.
CCCC(=O)NCC(c1ccc2c(c1)OCO2)N1CCN(c2ccccc2)CC1 (stereo not drawn)	.
Cc1nc2c(c(N[C@@H]3COCC[C@H]3OCc3ccccn3)n1)CCC2	.
O=C1CC(c2ccccc2)N(C(=O)CNC(=O)Cn2c(=O)oc3ccccc32)CCCCCCN1 (stereo not drawn)	10µM
CCOc1ccc(-n2c(SCC(=O)NC3CCCCC3)nc3c([nH]c4ccccc43)c2=O)cc1	.
Cc1cccc(NC(=O)Cn2c(=O)n(Cc3ccc(C(=O)NCc4ccc5c(c4)OCO5)cc3)c(=O)c3ccccc32)c1	3.98µM
COc1ccc(NC(=O)N2CCCC(Cc3nncn3C)C2)cc1 (stereo not drawn)	.
Cc1ccccc1CCC1CCCN(C(=O)c2ccccc2-c2nn[nH]n2)C1 (stereo not drawn)	.
O=C(O)[C@]12CCCN[C@@H]1CCN(Cc1ccsc1)C2	.
CCc1ccc(CNC(=O)c2ccc(CSc3nc4ccncc4n3Cc3ccccc3)cc2)cc1	10µM
COc1ccc2[nH]cc(CCNC(=O)Nc3ccccc3)c2c1	.
O=C(COc1cccc(F)c1)c1ccc2c(c1)N(CC(=O)N1CCOCC1)C(=O)CO2	.
CCC1(N2CCN(C(=O)c3ccc(C(F)(F)F)cc3)CC2)CCN(S(C)(=O)=O)C1 (stereo not drawn)	.
CCN(CC)Cc1cnc2c(C(=O)N(CC)CC)cnn2c1	.
